Data published in PubChem BioAssay (Tox21).
Inconclusive results are not listed. Calls of active or inactive are those of the source. Calls come from the whole dose curve; as a rule, active = well fitted curve in the direction sought with a large enough effect in the repeat runs; inconclusive = weak or mixed curves; inactive = no such curve, though single readings can be large; an effect the other way counts as inactive or inconclusive.

Assays:
[1] = qHTS RealTime-Glo MT Cell Viability Assay in HEK293 cells - 0 hour (AID 1224880); note: top concentration of the series differs between compounds; nearly all actives have a fitted effect of over 45% in size
Outline: (§1)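 Tox21 screen in HEK293 using RealTime-Glo MT chemistry, with cells and reagent co-dispensed. Luminescence proportional to viable cell number was captured at intervals during 40 h compound exposure at 37 C.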

[2] = A CellTox Green Cytotoxicity Assay to monitor cytotoxicity in HEK293 cells - 32 hour (AID 1224881); note: nearly all actives have a fitted effect of over 40% in size
Outline: (§2)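 Seeding of HEK293 cells together with cytotoxicity dye preceded a 5 h incubation at 37 C/5% CO2. Test compounds in DMSO were then added and fluorescence monitored across 40 h.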

[3] = A CellTox Green Cytotoxicity Assay to monitor cytotoxicity in HepG2 cells - 0 hour (AID 1224882); note: nearly all actives have a fitted effect of over 35% in size
Outline: (§3)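 Nonlytic assay: viable cells exclude the dye, so fluorescence scales with cell death. HepG2 at 600 cells/well, compounds added after 5 h, signal read across 40 h.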

[4] = A CellTox Green Cytotoxicity Assay to monitor cytotoxicity in HepG2 cells - 32 hour (AID 1224883); note: nearly all actives have a fitted effect of over 50% in size
Outline: as §3

[5] = A CellTox Green Cytotoxicity Assay to monitor cytotoxicity in HEK293 cells - 8 hour (AID 1224884); note: nearly all actives have a fitted effect of over 35% in size
Outline: as §2

[6] = qHTS RealTime-Glo MT Cell Viability Assay in HepG2 cells - 16 hour (AID 1224885); note: nearly all actives have a fitted effect of over 50% in size
Outline: (§4)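 Cell number in HepG2 cultures estimated from NanoLuc luminescence generated by metabolic reduction of a prosubstrate by living cells. The homogeneous, nonlytic format allowed repeated reads at 0, 8, 16, 24, 32 and 40 h of compound exposure.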

[7] = qHTS RealTime-Glo MT Cell Viability Assay in HEK293 cells - 24 hour (AID 1224886); note: top concentration of the series differs between compounds; nearly all actives have a fitted effect of over 50% in size
Outline: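 Homogeneous bioluminescent viability format in HEK293 cells (600 cells/well). Following 5 h at 37 C/5% CO2, 23 nL compound was pintooled; the signal was measured repeatedly during 40 h incubation.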

[8] = qHTS RealTime-Glo MT Cell Viability Assay in HEK293 cells - 8 hour (AID 1224887); note: top concentration of the series differs between compounds; nearly all actives have a fitted effect of over 50% in size
Outline: as §1

[9] = A CellTox Green Cytotoxicity Assay to monitor cytotoxicity in HEK293 cells - 16 hour (AID 1224888); note: nearly all actives have a fitted effect of over 35% in size
Outline: as §2

[10] = qHTS RealTime-Glo MT Cell Viability Assay in HepG2 cells - 0 hour (AID 1224889); note: nearly all actives have a fitted effect of over 50% in size
Outline: as §4

[11] = A CellTox Green Cytotoxicity Assay to monitor cytotoxicity in HepG2 cells - 8 hour (AID 1224890); note: nearly all actives have a fitted effect of over 45% in size
Outline: as §3

[12] = qHTS assay to identify small molecule antagonists of the estrogen receptor alpha (ER-alpha) signaling pathway using the BG1 cell line in the presence of 0.1 nM 17-beta-estradiol - cell viability counter screen (AID 1259241); note: nearly all actives have a fitted effect of over 40% in size
Outline: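 VM7Luc4E2 cells (endogenous full-length ER-alpha, 4xERE-luciferase), cultured 5 days in charcoal-stripped serum, exposed to compounds with 0.1 nM 17beta-estradiol (final) for 22 hr at 37C. Viability read in same wells as live-cell protease fluorescence after 30 min.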

[13] = qHTS assay to identify small molecule antagonists of the androgen receptor (AR) signaling pathway using the MDA cell line in the presence of 0.5 nM R1881 - cell viability counter screen (AID 1259242); note: nearly all actives have a fitted effect of over 45% in size
Outline: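 R1881 at 0.5 nM final stimulated MDA-kb2 cells during 16 hr compound treatment at 37C. Cytotoxicity read: CellTiter-Fluor fluorescence after 30 min.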

[14] = molecular target: Androgen receptor (Homo sapiens) (UniProt P10275); assay: qHTS assay to identify small molecule antagonists of the androgen receptor (AR) signaling pathway using the MDA cell line in the presence of 0.5 nM R1881 (AID 1259243); note: nearly all actives have a fitted effect of over 50% in size
Androgen receptor (Homo sapiens), sequence (P10275 whole entry, looked up): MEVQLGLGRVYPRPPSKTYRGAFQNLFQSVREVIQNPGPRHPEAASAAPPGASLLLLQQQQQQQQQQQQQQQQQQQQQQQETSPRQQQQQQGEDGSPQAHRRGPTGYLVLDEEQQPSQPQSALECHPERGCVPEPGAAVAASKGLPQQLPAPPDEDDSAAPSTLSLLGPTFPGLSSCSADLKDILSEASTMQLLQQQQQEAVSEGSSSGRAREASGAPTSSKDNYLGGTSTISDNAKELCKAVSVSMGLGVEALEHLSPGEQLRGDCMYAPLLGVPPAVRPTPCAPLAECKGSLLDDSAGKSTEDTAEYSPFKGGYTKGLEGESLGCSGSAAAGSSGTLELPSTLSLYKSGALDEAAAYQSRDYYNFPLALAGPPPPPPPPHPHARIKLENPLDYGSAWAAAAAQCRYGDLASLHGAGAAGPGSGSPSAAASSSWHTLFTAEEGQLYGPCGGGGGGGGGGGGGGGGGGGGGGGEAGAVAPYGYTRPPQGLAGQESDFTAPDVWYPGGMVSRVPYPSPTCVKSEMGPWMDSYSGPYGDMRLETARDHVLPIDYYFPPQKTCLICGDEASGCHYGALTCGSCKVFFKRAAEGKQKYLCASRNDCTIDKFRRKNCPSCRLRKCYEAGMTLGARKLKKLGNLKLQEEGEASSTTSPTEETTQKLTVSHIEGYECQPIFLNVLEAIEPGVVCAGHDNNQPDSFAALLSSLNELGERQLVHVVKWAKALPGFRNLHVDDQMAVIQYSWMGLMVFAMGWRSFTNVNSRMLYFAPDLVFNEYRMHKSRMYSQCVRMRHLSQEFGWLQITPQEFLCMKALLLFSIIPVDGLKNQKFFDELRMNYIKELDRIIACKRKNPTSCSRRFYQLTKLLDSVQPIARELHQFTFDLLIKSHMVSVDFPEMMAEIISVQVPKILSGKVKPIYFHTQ
Outline: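 We exposed MDA-kb2 cells to compounds under 0.5 nM R1881 stimulation for 16 hr at 37C and quantified MMTV-driven luciferase by luminescence.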

[15] = molecular target: Estrogen receptor (Homo sapiens) (UniProt P03372); assay: qHTS assay to identify small molecule antagonists of the estrogen receptor alpha (ER-alpha) signaling pathway using the BG1 cell line in the presence of 0.1 nM 17-beta-estradiol (AID 1259244); note: nearly all actives have a fitted effect of over 50% in size
Estrogen receptor (Homo sapiens), sequence (P03372 whole entry, looked up): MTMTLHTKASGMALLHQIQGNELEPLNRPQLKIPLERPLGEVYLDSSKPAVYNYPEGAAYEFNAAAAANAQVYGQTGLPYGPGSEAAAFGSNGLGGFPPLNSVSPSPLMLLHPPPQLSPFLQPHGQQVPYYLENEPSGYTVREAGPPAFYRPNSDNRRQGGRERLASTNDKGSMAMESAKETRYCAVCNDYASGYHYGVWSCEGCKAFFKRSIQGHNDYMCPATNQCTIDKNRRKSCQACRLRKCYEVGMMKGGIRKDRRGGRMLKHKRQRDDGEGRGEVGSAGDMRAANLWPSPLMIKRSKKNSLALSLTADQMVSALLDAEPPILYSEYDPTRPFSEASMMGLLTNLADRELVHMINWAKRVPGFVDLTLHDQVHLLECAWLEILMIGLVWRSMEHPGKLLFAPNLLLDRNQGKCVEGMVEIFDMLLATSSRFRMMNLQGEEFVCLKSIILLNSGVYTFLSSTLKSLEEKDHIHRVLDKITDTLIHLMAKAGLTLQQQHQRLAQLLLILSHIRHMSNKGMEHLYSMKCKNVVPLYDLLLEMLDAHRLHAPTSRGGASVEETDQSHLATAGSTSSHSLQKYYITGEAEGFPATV
Outline: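 VM7Luc4E2; 4xERE-luciferase; 0.1 nM E2 final; 22 h co-incubation, 37C; ONE-Glo luminescence after 30 min at room temperature.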

[16] = qHTS assay to identify small molecule HDAC inhibitors (AID 1259364);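 note: wild-type HCT-116 cells with endogenous class I/II HDAC activity; top concentration of the series differs between compounds; nearly all actives have a fitted effect of over 45% in size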
Outline: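 Relative class I and II HDAC activity is taken from the luminogenic signal in HCT-116 cells, with compound exposure 2 hr and reagent development 30 min at room temperature.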

[17] = qHTS assay to identify small molecule HDAC inhibitors - cell viability counter screen (AID 1259365)
Outline: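 Wild-type HCT-116 cells, 1,500/well, cultured overnight, then compound-treated 2 h at 37 C. Viability measured as ATP luminescence with CellTiter-Glo after 30 min at room temperature.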

[18] = qHTS assay to identify small molecule agonists of the sonic hedgehog signaling (Shh) pathway - cell viability counter screen (AID 1259366); note: nearly all actives have a fitted effect of over 50% in size
Outline: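 NIH/3T3-derived Gli1-Luc reporter cells, 2,000 per well, received compound after 4 h and were treated about 23 h at 37C. Viability measured in the same wells by CellTiter-Fluor fluorescence after 1 h.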

[19] = qHTS assay to identify small molecule antagonists of the sonic hedgehog signaling (Shh) pathway - cell viability counter screen (AID 1259367); note: nearly all actives have a fitted effect of over 55% in size
Outline: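 Seed 3T3 Gli1-Luc cells at 2,000 per well; incubate 4 hr; add compound in DMSO, then conditioned medium; incubate at 37C with 5% CO2; add CellTiter-Fluor after 23 hr; read fluorescence 1 hr later.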

Measured: Potency

CCCC1CCOC(C)S1 (stereo not given)
not listed: [19]
inactive: all other assays above

CC1(C)CC(=O)CC(C)(C)N1
not listed: [14]
inactive: all other assays above

C=CC(=O)OCCCCCCCCCC
not listed: [14]
inactive: all other assays above

CCC(CC)C(=O)O
not listed: [14]
inactive: all other assays above

O=P(c1ccccc1)(c1ccccc1)c1ccccc1
not listed: [14] | [17]
inactive: all other assays above

CO[C@@H]1[C@@H](O[C@@H]2O[C@H](C)[C@@H](O[C@H]3C[C@@](C)(O)[C@@H](O)[C@H](C)O3)[C@H](N(C)C)[C@H]2O)[C@@H](CC=O)C[C@@H](C)[C@@H](O[C@@H]2CC[C@H](N(C)C)[C@@H](C)O2)/C=C/C=C/C[C@@H](C)OC(=O)C[C@H]1OC(C)=O
not listed: [14]
inactive: all other assays above

C=CC(=O)NC(C)(C)C
not listed: [14]
inactive: all other assays above
